# SW480 rerep = A quantitative high throughput screen for small molecules that induce DNA re-replication in SW480 colon adenocarcinoma cells | SW480 DNA re-replication, Hoechst DNA content imaging, 48 h | Potency, µM (series often up to 46.1 µM), for the others: at the highest dose re-replication activation, actives largely listed as activators | 340,000 compounds, 1.8% hits | AID 624297, 2012; note: % of control where 0% means no effect; nearly all actives have a fitted effect of over 55% in size
#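 Cells (250 per well) received 23 nL compound or DMSO by pin tool and were kept 48 hr at 37 C, 5% CO2. Nuclei were then stained with Hoechst for 40 min and scanned for DNA content.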
# KB-V1 cytotox = qHTS assay for MDR1-selective chemotherapeutics: Primary screen using the drug-selected MDR subline cells KB-V1 | KB-V1 MDR cells viability, CellTiter-Glo, 72 h | Potency, µM (doses to about 46.1 µM), actives largely listed as cytotoxic | 400,000 compounds, 3.4% hits | AID 1347076, 2019; note: % is set by controls: 0 for no effect and ±100 for the full control effect; nearly all actives have a fitted effect of over 60% in size
#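 Cytotoxicity via CellTiter-Glo luminescence after 72 h compound exposure at 37 degrees C. Cells: drug-selected KB-V1 line, DMEM phenol-red free plus 10% FBS. Compounds tested at multiple concentrations; normalized data fitted to concentration-effect curves.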
# MCF10A rereplic = A quantitative high throughput screen for small molecules that induce DNA re-replication in MCF 10a normal breast cells; Potency, µM (titrated, usually from 46.1 µM), for inactives: top-dose activity, positive = re-replication, most hits filed as activators; AID 624296, 2012; 350,000 compounds, 2.9% hits; MCF 10A DNA re-replication, Hoechst nuclear intensity, 48 h; note: % of control where 0% means no effect; nearly all actives have a fitted effect of over 50% in size
# 12-LOX inh = Primary qHTS assay for inhibitors of human arachidonate 12S-lipoxygenase (ALOX12): Round 2. AID 1671190, 2021. purified 12hLO, xylenol orange hydroperoxide absorbance. Polyunsaturated fatty acid lipoxygenase ALOX12 (Homo sapiens), P18054. Potency, µM (doses to about 108 µM), inactives show top-dose activity change, negative = inhibition, most hits filed as inhibitors. 580,000 compounds, 1.1% hits; note: % is set by controls: 0 for no effect and ±100 for the full control effect
# Target sequence (P18054 whole entry, looked up): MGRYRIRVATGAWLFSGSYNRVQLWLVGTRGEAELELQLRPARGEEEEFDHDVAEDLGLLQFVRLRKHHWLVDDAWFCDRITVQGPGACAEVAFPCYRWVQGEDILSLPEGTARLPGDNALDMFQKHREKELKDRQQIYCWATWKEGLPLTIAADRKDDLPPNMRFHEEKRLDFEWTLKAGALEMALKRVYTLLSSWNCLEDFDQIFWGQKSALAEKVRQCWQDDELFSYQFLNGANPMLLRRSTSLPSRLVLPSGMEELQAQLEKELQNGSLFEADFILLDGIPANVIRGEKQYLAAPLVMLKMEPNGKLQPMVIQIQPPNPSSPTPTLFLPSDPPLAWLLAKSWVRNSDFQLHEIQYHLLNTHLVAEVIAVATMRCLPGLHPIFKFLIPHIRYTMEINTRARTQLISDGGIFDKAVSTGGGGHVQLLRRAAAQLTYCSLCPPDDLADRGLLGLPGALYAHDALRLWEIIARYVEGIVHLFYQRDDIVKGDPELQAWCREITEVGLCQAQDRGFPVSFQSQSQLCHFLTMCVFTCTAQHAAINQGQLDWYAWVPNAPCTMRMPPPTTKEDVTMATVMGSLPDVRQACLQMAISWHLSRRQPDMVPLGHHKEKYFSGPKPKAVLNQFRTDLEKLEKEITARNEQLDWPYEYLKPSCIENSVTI
#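 Purified human 12hLO at 150 nM in 25 mM Hepes, 0.01% Triton X-100, pH 7.0, preincubated 15 min at room temperature with compound. Reaction started with 40 uM arachidonic acid, 30 min at room temperature. Hydroperoxide measured by Fe-xylenol orange, 573/405 nm absorbance ratio.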
# PINK1 modulator = A Quantitative High throughput Screen to Identify Chemical Modulators of PINK1 Expression; PINK1 immunofluorescence, high-content cytometry, 24 h; Potency, µM (doses to about 76.6 µM), without a hit: at the top dose activation (PINK1 increase), most hits filed as activators; 410,000 compounds, 0.2% hits; AID 624263, 2012; active = well fitted activation curve with a large enough effect; inconclusive = small, poorly fitted or top-dose-only effect; cell line not stated here; note: % of control where 0% means no effect; nearly all actives have a fitted effect of over 65% in size
#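 Compound titrations (5 concentrations, 24 h) on a stable cell line; DMSO and CCCP controls. Endpoint: fixed-cell PINK1 immunofluorescence with mitochondrial, cell and nuclear markers, scanned by microplate cytometer.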
# KB-3-1 tox = qHTS assay for MDR1-selective chemotherapeutics: Primary screen using the parental adenocarcinoma cell KB-3-1. KB-3-1 viability, CellTiter-Glo ATP luminescence, 72 h. Potency, µM (top dose mostly 46.1 µM), most hits filed as cytotoxic. 400,000 compounds, 1.4% hits; note: % is set by controls: 0 for no effect and ±100 for the full control effect; nearly all actives have a fitted effect of over 60% in size
#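 KB-3-1 cells, DMEM (no phenol red) + 10% FBS; compound by pin transfer, 72 h, 37 °C. Readout: CellTiter-Glo luminescence after 10 min. Data normalized, curve-fitted.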
# An asterisk follows results filed as active; i = inactive; ? = inconclusive; nt = no result given; [ ] = remark or other dose. This is a sample that favours compounds with a hit; in the whole collection about 5.8% have one here. Unless noted, calls come from the whole dose curve; as a rule, active = well fitted curve in the direction sought with a large enough effect; inconclusive = small, poorly fitted or top-dose-only effect, or another doubt; inactive = no such curve, though single readings can be large; an effect the other way counts as inactive or inconclusive. Potency is the fitted concentration of half-maximal effect.
SMILES,SW480 rerep,KB-V1 cytotox,MCF10A rereplic,12-LOX inh,PINK1 modulator,KB-3-1 tox
COc1ccc(Nc2nc3cc(-c4ccccc4C)sc3c(=O)n2C)cc1OC,nt,i,nt,35µM*,-1%,i
Cc1cnc(NC(=O)c2cc3c(s2)CCCC3)s1,0%,i,?,3%,11%,21µM*
Clc1ccc(SCCCCN2CCNCC2)cc1,?,i,2.9µM*,?,2%,i
CCC(C)C(=O)OCc1cc(=O)oc2cc(O)ccc12 (centres undefined),nt,nt,nt,-25%,nt,nt
COc1ccc(Cl)cc1NC(=O)COC(=O)CCS(=O)(=O)c1ccc(C)c(C)c1,nt,nt,nt,8%,nt,nt
O=C(CCN1CCN(CCO)CC1)Nc1ccc(OCc2ccccc2)cc1,-4%,i,7%,-18%,-1%[38.3 µM],i
Clc1ccccc1C1CC(c2ccccc2)=Nc2ccccc2N1 (centres undefined),1%,i,?,2%,18%,?
COc1ccc(-n2c(C)cc(C(=O)Cn3nc(C(=O)O)c4ccccc4c3=O)c2C)cc1,10%,15µM*,13%,?,3%,i
OC(c1cccc(Cl)c1Cl)C(F)(F)F (centres undefined),nt,nt,nt,3%,nt,nt
Cc1cc(C)c(C#N)c(SCc2ccccc2[N+](=O)[O-])n1,1%,23µM*,13%,-15%,5%,i
COc1ccc(NC(=O)c2cccc(F)c2)cc1Cl,-19%,i,-1%,15%,1%,i
Cc1ccc(S(=O)(=O)c2cc3c(=O)n4ccccc4nc3n(CCc3ccccc3)c2=N)cc1,?,i,?,-7%,2%,i
O=C(CSc1nc2nc[nH]c2c(=O)[nH]1)NCc1ccccc1,nt,nt,nt,0.56µM*,nt,nt
O=C(COC(=O)C1CC2CCCC(C1)C2=O)Nc1ccc(C(F)(F)F)cc1[N+](=O)[O-] (centres undefined),nt,nt,nt,-1%,nt,nt
CC(C)NC(=O)CSc1nc(C2CC2)nc2ccccc12,nt,nt,nt,-25%,nt,nt
CCc1ccccc1NC(=O)CSc1nc2n[nH]c(C)c2c(=N)n1-c1cccc(OC)c1,18%,8.2µM*,?,-8%,-5%[38.3 µM],i
CC(C(=O)Nc1ccccc1-c1ccccc1)N(C)Cc1nc2ccccc2c(=O)[nH]1 (centres undefined),?,12µM*,?,45%,2%,?
CCOc1ccccc1NC(=O)c1c(NC(=O)COc2ccc(Cl)cc2)sc2c1CCCCC2,nt,?,nt,0%,0%,i
Cc1ccc(CNC(=O)C(=O)NCC2OCCCN2S(=O)(=O)c2cccs2)cc1 (centres undefined),19%,i,0%,-14%,2%,i
Cc1cccn2c(=O)c3cc(C(=O)NC4CCCC4)c(=N)n(CCCN4CCOCC4)c3nc12,1.5µM*,i,99%,?,-1%,i
N#CCN(C(=O)c1ccccc1)C1CC1,nt,nt,nt,56%,nt,nt
O=C(CSc1ncc(-c2ccccc2)o1)Nc1cccc(F)c1,nt,nt,nt,-5%,nt,nt
O=C(NCC(c1ccco1)N1CCc2ccccc21)C(=O)Nc1ccccc1 (centres undefined),-476%,i,12%,?,9%,i
O=C(Nc1ccc(S(=O)(=O)N2CCCCC2)cc1)c1cc2c(=O)n3ccccc3nc2s1,nt,nt,nt,3%,nt,nt
Cc1ccc(S(=O)(=O)N2c3ccccc3-c3c(ssc3=S)C2(C)C)cc1,?,21µM*,?,?,4%,?
SMILES,SW480 rerep,KB-V1 cytotox,MCF10A rereplic,12-LOX inh,PINK1 modulator,KB-3-1 tox
COc1ccc(C(=O)/C=C/c2cn(CN3CCN(C)CC3)c3ccccc23)cc1,21µM*,i,8.2µM*,nt,?,?
O=C(N/N=C(/c1ccccc1)c1cccnc1)c1cccs1,nt,nt,nt,15%,nt,nt
CCN(CC)S(=O)(=O)c1ccc2c(c1)nc(CCC(=O)Nc1ccc3c(c1)OCO3)n2C,0%,i,-9%,-1%,3%,i
Fc1ccc(-c2nc(-c3ccncc3)no2)cc1,nt,nt,nt,-14%,nt,nt
CCc1ccc(N2CN(Cc3cccnc3)Cn3c2nc(C)c(C)c3=O)cc1,nt,nt,nt,19%,nt,nt
O=S1(=O)CC(O)C(NCc2cccnc2)C1 (centres undefined),2.1µM*,i,5.2µM*,0%,nt,i
COc1cccc2c1C(CO)N1C(C#N)C3CC(C(=O)O)C(C1C2)N3C (centres undefined),0.92µM*,0.21µM*,-6%,5%,1%,0.026µM*
CS(=O)(=O)c1cccc(OC(=O)/C=C/c2cccc(OCc3ccccc3)c2)c1,nt,nt,nt,-13%,nt,nt
O=C(NCc1cccs1)c1nc2c(nnn2Cc2ccccc2Cl)c(=O)[nH]1,?,8.2µM*,?,-3%,-2%,5.8µM*
CC1=C(C)CC(C(=O)N2CCCc3cc(C)ccc32)C(C(=O)O)C1 (centres undefined),nt,nt,nt,-14%,nt,nt
CCN(CC)c1ccc(NC(=O)c2c(C)nn(-c3ccc(F)cc3)c2-n2cccc2)c(C)c1,nt,21µM*,nt,-47%,4%,?
COc1ccc(-c2cc(-c3c(O)c(OC)c4occc4c3OC)[nH]n2)cc1,?,13µM*,?,?,1%[38.3 µM],?
CCCCc1c(-c2ccccc2OC)ncn1CCc1cccc(OC)c1,nt,12µM*,nt,?,?,?
Cc1c(S(=O)(=O)c2ccccc2)c(NC(=O)C(C)C)n(C(C)C)c1C,nt,nt,nt,-5%,nt,nt
COc1ccc(NC(=O)/C(Cl)=C(/Cl)S(=O)Cc2ccc(Cl)cc2)cn1 (centres undefined),?,5.8µM*,?,?,-2%,7.3µM*
CN=c1sc2c(n1C)C(=O)c1ccccc1C2=O,13µM*,?,8.2µM*,0%,9%,?
Cc1ccc(S(=O)(=O)c2nc(Nc3ccccc3N3CCOCC3)sc2Cl)cc1,5%,10µM*,13%,?,2%[38.3 µM],i
Cc1nc(NC(=O)c2ccccc2)sc1-c1csc(NCc2ccccc2)n1,0%,i,9%,?,0%,i
O=C(c1ccccc1F)N1CCC2(CC1)COc1ccccc1CN2,nt,nt,nt,28%[176 µM],nt,nt
O=C(c1cn(-c2ccccc2)nc1-c1ccccc1)N1CCN(c2ccccn2)CC1,?,21µM*,?,-10%,2%,?
Cc1ccc(N(C(C)C(=O)Nc2cc(Cl)ccc2Oc2ccccc2)S(C)(=O)=O)cc1 (centres undefined),8.2µM*,?,0%,-4%,nt,i

# Compound activity (PubChem BioAssay)
